Measurements as given in the supplement of paper PMC12808144.
Unmarked numbers belong to inactive results.

Legend:
NHEM-hTERT = experiment: cell viability relative to DMSO control (fraction of DMSO control); higher = less cytotoxic, active = 0.5 or less; settings: 1 µM; 120 h
In short: (§1)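 Cells in 40 µl per well went into 384-well plates pre-spotted acoustically with a TargetMol library of 315 approved anti-cancer drugs, each at 1 µM in duplicate, for 120 h. Seeding was 2500/well for NHEM-hTERT immortalized melanocytes and 1500/well for patient-derived Mel-DCC-11 and its resistant subline Mel-DCC-11-R, which was run alone and with 8 µM of its selecting drug. Luminescence was read with ATPlite 1step. Viability was normalised to vehicle-treated controls and averaged over duplicates.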

Mel-DCC-11-R = experiment: cell viability relative to DMSO control (fraction of DMSO control); higher = less cytotoxic, active = 0.8 or less; settings: 1 µM, 120 h
In short: as §1

| Structure (SMILES) | cell viability (NHEM-hTERT) | cell viability (Mel-DCC-11-R; vemurafenib co-treatment 0 µM) | cell viability (Mel-DCC-11-R; vemurafenib co-treatment 8 µM) |
| --- | --- | --- | --- |
| CCN1CCN(Cc2ccc(Nc3ncc(F)c(-c4cc(F)c5nc(C)n(C(C)C)c5c4)n3)nc2)CC1 [Abemaciclib] | 0.921 | 1.38 | 0.669 (active) |
| O=c1cc(O)c(Cl)c[nH]1 [Gimeracil] | 0.996 | 0.944 | 1.13 |
| COC(=O)Nc1nc2ccc(C(=O)c3cccs3)cc2[nH]1 [Nocodazole] | 0.63 | 0.823 | 0.518 (active) |
| Cl.N=c1ccn2c(n1)O[C@H]1[C@H](O)[C@@H](CO)O[C@H]12 [Cyclocytidine hydrochloride] | 0.845 | 0.873 | 0.599 (active) |
| Cc1cc(Nc2cc(N3CCN(C)CC3)nc(Sc3ccc(NC(=O)C4CC4)cc3)n2)n[nH]1 [Tozasertib] | 0.841 | 1.14 | 0.752 (active) |
| Cl.Cl.O=C1c2c(O)ccc(O)c2C(=O)c2c(NCCNCCO)ccc(NCCNCCO)c21 [Mitoxantrone hydrochloride] | 0.797 | 1.14 | 0.477 (active) |
| C[C@@H](CN1CC(=O)NC(=O)C1)N1CC(=O)NC(=O)C1.Cl [Dexrazoxane HCl] | 1.2 | 1.09 | 1.13 |
| Nc1cccc2c1CN(C1CCC(=O)NC1=O)C2=O (stereo unspecified) [Lenalidomide] | 0.996 | 0.713 (active) | 1.01 |
| CN(C)C(=O)c1cc2cnc(Nc3ccc(N4CCNCC4)cn3)nc2n1C1CCCC1 [Ribociclib] | 0.989 | 1.25 | 1.21 |
| CN(C)CCOc1ccc(/C(=C(/CCCl)c2ccccc2)c2ccccc2)cc1 [Toremifene] | 0.904 | 0.887 | 1.26 |
| O=C(O)CCc1nc2ccccc2[nH]1 [Procodazole] | 1.02 | 1.09 | 1 |
| O=NN(CCCl)C(=O)NC1CCCCC1 [Lomustine] | 0.938 | 0.985 | 1.11 |
| O=C(c1ccc(F)c(F)c1Nc1ccc(I)cc1F)N1CC(O)([C@@H]2CCCCN2)C1 [Cobimetinib] | 0.715 | 0.309 (active) | 0.302 (active) |
| CC(C)(CO)c1cc2cc(NC(=O)C3(c4ccc5c(c4)OC(F)(F)O5)CC3)c(F)cc2n1C[C@@H](O)CO | 1.06 | 1.18 | 1.07 |
| Cc1[nH]c2ccccc2c1CCNCc1ccc(/C=C/C(=O)NO)cc1 [Panobinostat] | 0.339 (active) | 0.0716 (active) | 0.0801 (active) |
| Cc1cn(-c2cc(NC(=O)c3ccc(C)c(Nc4nccc(-c5cccnc5)n4)c3)cc(C(F)(F)F)c2)cn1 [Nilotinib] | 0.969 | 1.15 | 1.06 |
| Nc1ncn([C@@H]2O[C@H](CO)[C@@H](O)[C@H]2O)c(=O)n1 [Mylosar] | 0.874 | 0.927 | 0.745 (active) |
| CCN(CC)CCOc1ccc2c(c1)C(=O)c1cc(OCCN(CC)CC)ccc1-2.Cl.Cl [Tilorone dihydrochloride] | 1.15 | 0.883 | 1.15 |
| CN(N=O)C(=O)N[C@@H]1[C@@H](O)[C@H](O)[C@@H](CO)O[C@@H]1O [Streptozocin] | 1.11 | 0.976 | 1.1 |
| Cc1ccc(NC(=O)C2(c3ccc4c(c3)OC(F)(F)O4)CC2)nc1-c1cccc(C(=O)O)c1 [Lumacaftor] | 0.997 | 0.946 | 1.04 |
| COc1cccc2c1C(=O)c1c(O)c3c(c(O)c1C2=O)C[C@@](O)(C(C)=O)C[C@@H]3O[C@H]1C[C@H](N)[C@H](O)[C@H](C)O1.Cl [Daunorubicin hydrochloride] | 0.363 (active) | 0.0677 (active) | 0.0387 (active) |
| C=C[C@H]1[C@@H](O[C@@H]2O[C@H](CO)[C@@H](O)[C@H](O)[C@H]2O)OC=C2C(=O)OCC[C@]21O [Swertiamarin] | 0.942 | 0.976 | 1.2 |
